According to PubChem BioAssay AID590 (National Center for Advancing Translational Sciences (NCATS), 2007):
Several values for one entry are separate records, joined by “and”; a condition that tells them apart may be missing. Identical values can stand only once. Hit rate of the full screen: of about 59,000 compounds, about 6,500 (11%) were called active. About 15% were inconclusive and are not listed. No stated cut-off is given here; in the data, active means max dye-equivalent concentration above about 10 nM; inconclusive means mostly about 1.1 nM to 9.6 nM; inactive means weaker than that. The list comes from a sample in which actives are over-represented; it also holds similar structures and randomly drawn compounds.

assay: qHTS Assay for Spectroscopic Profiling in A350 Spectral Region; settings: Compound autofluorescence, 340/450 nm, Alexa 350 dye-equivalents; hits give high values

Max dye-equivalent concentration, active:
COc1cc2cc(CN(CCN3CCCC3)C(=O)Nc3ccccc3Cl)c(=O)[nH]c2cc1OC 3.1e-07 M
COc1ccc2[nH]c3c(=O)n(Cc4ccco4)cnc3c2c1 5.5e-08 M
COc1ccc(OC)c(N=Cc2c(O)[nH]c3ccccc23)c1 6.4e-08 M
Cn1c(=O)c2c(nc(N3CCCCCC3)n2CC(O)COc2ccc(Cl)cc2)n(C)c1=O (stereo unspecified) 4.9e-08 M
NC(=O)CSC1=Nc2ccccc2C2=NC(CCC(=O)NCc3ccc(F)cc3)C(=O)N12 (stereo unspecified) 4.2e-07 M
COc1ccc(-n2ncc3c(N4CCCc5ccccc54)ncnc32)cc1 2.5e-08 M
Cc1cccc(-n2ncc3c(N4CCc5ccccc54)ncnc32)c1 1.5e-08 M
CC(=O)C1=C(O)C(=O)N(c2ccc(S(N)(=O)=O)cc2)C1c1ccccc1F (stereo unspecified) 2.3e-08 M
Cc1ccc2c(c1)sc1ncc(NC(=O)c3ccccc3)c(=O)n12 6.5e-08 M
CCN1CCc2c(C#N)c(NCc3ccccc3)nc(NCCO)c2C1 5e-07 M
O=C(CC1N=C2c3ccccc3N=C(SCc3ccccc3Cl)N2C1=O)NCc1ccco1 (stereo unspecified) 1.7e-08 M
COc1c(C)c2c(c(O)c1C/C=C(\C)CCC(=O)O)C(=O)OC2 6e-08 M and 1.6e-08 M
CC[C@]1(O)C[C@@H]2CN(CCc3c([nH]c4ccccc34)[C@@](C(=O)OC)(c3cc4c(cc3OC)N(C)[C@H]3[C@@](O)(C(=O)OC)[C@H](OC(C)=O)[C@]5(CC)C=CCN6CC[C@]43[C@@H]65)C2)C1 5.4e-08 M
CCSc1nc2c(c(=O)[nH]1)C(c1cccnc1)C(C(=O)OC(C)C)=C(C)N2 (stereo unspecified) 1.2e-08 M
CC(C(=O)N1CCOCC1)N1c2cccc3cccc(c23)S1(=O)=O (stereo unspecified) 8e-08 M
Cc1ccc(C)n1C(Cc1ccccc1)C(=O)O (stereo unspecified) 1.3e-08 M
CN(c1nc2ccccc2n2c(-c3ccco3)nnc12)S(=O)(=O)c1ccccc1 3.9e-08 M

Max dye-equivalent concentration, inactive:
CCc1c(C)nc2ncnn2c1N1CCC(C(=O)NCc2ccc3c(c2)OCO3)CC1
O=S(=O)(Nc1ccccc1N1CCOCC1)c1ccc(Cl)s1
CCOc1ccccc1C(=O)NCCCn1ccnc1
O=C(O)c1ccc(NC(=O)C2CCCCC2)cc1
FC(F)(F)c1ccccc1-c1nc(-n2ccnc2)c2ccccc2n1
CC(C)C(=O)Nc1cccc(C(=O)Nc2ccc3c(c2)OCO3)c1
Cc1ccc(S(=O)(=O)N2CCN(C(=O)CCC(=O)NC3CCCc4ccccc43)CC2)cc1 (stereo unspecified)
COc1ccc(OC)c(NC(=O)CCN2CCC(C)CC2)c1
CCCS(=O)(=O)N1CCN(C(=O)c2cccs2)CC1
CCn1cc(C(=O)NCc2ccc(OC)cc2OC)c(=O)c2ccc(C)nc21
Cc1ccc(C(=O)N2CCCCCC2)cc1Br
CSCCC(NS(=O)(=O)/C=C/c1ccccc1)C(=O)N1CCC(C)CC1 (stereo unspecified)
CCOc1ccccc1N(CC(=O)NC1CCCCC1)C(=O)CCCC(=O)Nc1ccccn1
COC(=O)c1ccccc1NC(=O)Cn1nc(C(F)(F)F)c2c1CCC2
Cc1noc(C)c1COC(=O)Cn1c(C)nc2ccccc21
O=C(CSc1nnc(-c2cccs2)n1-c1ccccc1)N1CCN(C(=O)c2ccco2)CC1
O=S(=O)(c1ccc(Sc2nnc3ccccn23)nc1)N1CCOCC1
COc1ccc(Cc2nnnn2CC(=O)O)cc1
Cc1cccc(N2CCN(S(=O)(=O)c3ccc4c(c3)c(=O)n(C)c(=O)n4C)CC2C)c1 (stereo unspecified)
COC(=O)N1CN(C(=O)OC)CN(C(=O)OC)C1
CC(Sc1nncn1C)C(=O)Nc1ccccc1-c1ccccc1 (stereo unspecified)
O=C(O)c1ccc(C(=O)O)c2c(C(=O)O)ccc(C(=O)O)c12
COc1ccc2c(=O)cc(-c3ccccc3)oc2c1O
Cc1ccc(OCC(=O)Nc2ccc(-c3nnc(-c4ccco4)o3)cc2)cc1
COc1ccc(CCn2nnnc2C(c2ccccc2)N2CCN(C)CC2)cc1OC (stereo unspecified)
O=C(NCc1ccc(Cl)cc1)c1cc2c(nc3sccn32)s1
c1ccc(-c2[nH]ncc2-c2nc3ccccc3[nH]2)cc1
O=C(Nc1ccccc1F)C1C2C=CC3(O2)C1C(=O)N(c1cccnc1)C3C(=O)NC1CCCCC1 (stereo unspecified)
CCc1ccc(-c2nnn(Cc3nn[nH]n3)n2)cc1
O=C(c1cc(C(F)(F)F)cc(C(F)(F)F)c1)N1CCC[C@@]2(CCN(c3ccccn3)C2)C1
CN1CCN(Cc2nc3c(c(=O)n(C)c(=O)n3C)n2Cc2cccc3ccccc23)CC1
O=C1CCC(=O)N1CCOP1(=O)COc2ccccc2OC1
CC(C)(CSc1nncn1/N=C/c1ccco1)NS(=O)(=O)c1ccc(Cl)cc1
Cc1cccc(CNc2cc(-c3ccccc3Cl)ncn2)c1
COc1ccc(CNC(=O)C2CCN(S(=O)(=O)N3CCOCC3)CC2)cc1
CCOC(=O)N1CCN(Cc2oc(CO)cc(=O)c2O)CC1
COc1cc(-c2noc(C3CCCN(S(=O)(=O)c4cccc(Cl)c4)C3)n2)cc(OC)c1OC (stereo unspecified)
Cc1cc(C)nc(NC(=O)C(C)N2C(=O)c3ccccc3C2=O)n1 (stereo unspecified)
COc1ccc(CNc2ncnc3ccc(-c4cccnc4)cc23)c(OC)c1
CC(=O)c1nc(N2C(=O)C3CC=C(C)CC3C2=O)sc1C (stereo unspecified)
O=C(Nc1cccc(F)c1)N1CC2(CCN(C(=O)c3csnn3)CC2)C1
OCCN1CCN(CC/C=C2\c3ccccc3Sc3ccc(C(F)(F)F)cc32)CC1
COCCNC(=O)c1ccccc1-c1nc(-c2ccccc2Cl)no1
CCNc1nc(SCCOc2ccccc2)nc(N(C)C)n1
Cn1c(SCC(=O)c2cccs2)nnc1-c1ccco1
Cn1c(NC(=O)c2ccco2)c(-c2ccccc2Cl)c(=O)c2ccccc21
Fc1ccc2nc(N3CCCCC3)sc2c1
O=C(c1cc(C(F)(F)F)cc(C(F)(F)F)c1)N1CCC2(CC1)CN(c1ccncc1)C2
Cc1cc(C(=O)OCC(=O)NCc2ccco2)c(C)n1-c1ccccc1
CC12CCC(C(=O)N3CCN(c4ncccn4)CC3)(c3nc4ccccc4nc31)C2(C)C (stereo unspecified)
CC(=O)Nc1ccc(NC(=O)CN2CCCC(C)C2)c(Cl)c1 (stereo unspecified)
COC(=O)c1cn(CC(=O)NCc2cccs2)c2ccccc12
COc1ccc(C(=O)Nc2ccc(S(=O)(=O)Nc3onc(C)c3C)cc2)cc1OC
CNc1nc(-c2ccccc2OC)nc2ccccc12
COCCn1c(C)cc(C(=O)CSc2ncnc3sc4c(c23)CCC4)c1C
O=C(Nc1cccc(F)c1)N1CC2(CCN(C(=O)c3cnccn3)CC2)C1
O=C(NCc1cn2ccsc2n1)Nc1cccc(Cl)c1
O=P(O)(CP(=O)(c1ccccc1)c1ccccc1)c1ccccc1
CCCn1c(=O)c2ccccc2n2c(SCC(=O)/C(C#N)=C(\C)N)nnc12
Nc1nnnn1/N=C/c1cccs1
C=CCNc1nnc(C)c2ccccc12
O=S(=O)(NCc1cccnc1)c1ccc(Br)s1
CCN1C(=O)/C(=C\N2CCN(c3ccccc3)CC2)SC1=S
CN(C)c1nc2n(c(=O)n1)CCO2
